# This excerpt belongs to a sample that is enriched for the strongest signals.
# Key:
# Assay in all cases: glycan array binding signal (z-score within array); higher = stronger binding
# Conditions in all cases: glycan notation: IUPAC condensed, linker removed
# [1] = target: Fuc(a1-2)Gal(b1-3)GalNAc(a1-3)[Fuc(a1-2)]Gal(b1-4)Glc
# Method in brief: (§1)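 From the Consortium for Functional Glycomics database, 3228 arrays were curated, keeping only those whose protein sequence was available. Binding is given as a within-array Z-score averaged across arrays sharing a protein sequence and across linkers. Negative Z-scores can be read as non-binding.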
# [2] = target: Fuc(a1-2)Gal(b1-3)GlcNAc(b1-3)[Gal(b1-4)GlcNAc(b1-6)]Gal(b1-4)Glc
# Method in brief: as §1
# [3] = target: Fuc(a1-2)[Gal(a1-3)]Gal(b1-4)Glc
# Method in brief: as §1
# [4] = target: Fuc(a1-2)[Gal(a1-3)]Gal(b1-4)GlcNAc(b1-2)Man(a1-3)[Fuc(a1-2)[Gal(a1-3)]Gal(b1-4)GlcNAc(b1-2)Man(a1-6)]Man(b1-4)GlcNAc(b1-4)GlcNAc
# Method in brief: as §1
# [5] = target: Fuc(a1-2)[GalNAc(a1-3)]Gal(b1-4)GlcNAc(b1-2)Man(a1-3)[Fuc(a1-2)[GalNAc(a1-3)]Gal(b1-4)GlcNAc(b1-2)Man(a1-6)]Man(b1-4)GlcNAc(b1-4)GlcNAc
# Method in brief: as §1
# [6] = target: Fuc(a1-2)[GalNAc(a1-4)]Gal(b1-4)GlcNAc
# Method in brief: as §1
# [7] = target: Fuc(a1-3)[Gal(b1-4)]GlcNAc(b1-4)Gal(b1-4)[Fuc(a1-3)]GlcNAc(b1-4)Gal(b1-4)[Fuc(a1-3)]GlcNAc
# Method in brief: as §1
# [8] = target: Gal(a1-3)GalNAc
# Method in brief: as §1
# [9] = target: Gal(b1-3)[Fuc(a1-4)]GlcNAc(b1-3)Gal(b1-4)[Fuc(a1-3)]GlcNAc
# Method in brief: as §1
# [10] = target: Gal(b1-3)[Fuc(a1-4)]GlcNAc(b1-6)GalNAc
# Method in brief: as §1
# [11] = target: Gal(b1-3)[Neu5Ac(b2-6)]GalNAc
# Method in brief: as §1
# [12] = target: Gal(b1-4)GlcNAc(b1-3)Gal(b1-4)GlcNAc(b1-2)Man(a1-3)[Gal(b1-4)GlcNAc(b1-3)Gal(b1-4)GlcNAc(b1-2)Man(a1-6)]Man(b1-4)GlcNAc(b1-4)[Fuc(a1-6)]GlcNAc
# Method in brief: as §1
# [13] = target: Gal(b1-4)GlcNAc(b1-3)Gal(b1-4)GlcNAc(b1-2)[Gal(b1-4)GlcNAc(b1-3)Gal(b1-4)GlcNAc(b1-6)]Man(a1-6)[Gal(b1-4)GlcNAc(b1-3)Gal(b1-4)GlcNAc(b1-2)Man(a1-3)]Man(b1-4)GlcNAc(b1-4)[Fuc(a1-6)]GlcNAc
# Method in brief: as §1
# [14] = target: Gal(b1-4)GlcNAc(b1-3)Gal(b1-4)GlcNAc(b1-3)Gal(b1-4)GlcNAc(b1-2)[Gal(b1-4)GlcNAc(b1-3)Gal(b1-4)GlcNAc(b1-3)Gal(b1-4)GlcNAc(b1-6)]Man(a1-6)[Gal(b1-4)GlcNAc(b1-3)Gal(b1-4)GlcNAc(b1-3)Gal(b1-4)GlcNAc(b1-2)Man(a1-3)]Man(b1-4)GlcNAc(b1-4)[Fuc(a1-6)]GlcNAc
# Method in brief: as §1
# [15] = target: Gal(b1-4)GlcNAc(b1-3)Gal(b1-4)GlcNAc(b1-3)Gal(b1-4)GlcNAc(b1-3)Gal(b1-4)GlcNAc(b1-2)Man(a1-3)[Gal(b1-4)GlcNAc(b1-3)Gal(b1-4)GlcNAc(b1-3)Gal(b1-4)GlcNAc(b1-3)Gal(b1-4)GlcNAc(b1-2)Man(a1-6)]Man(b1-4)GlcNAc(b1-4)[Fuc(a1-6)]GlcNAc
# Method in brief: as §1
# [16] = target: Gal(b1-4)GlcNAc(b1-3)Gal(b1-4)GlcNAc(b1-3)Gal(b1-4)GlcNAc(b1-3)Gal(b1-4)GlcNAc(b1-2)[Gal(b1-4)GlcNAc(b1-3)Gal(b1-4)GlcNAc(b1-3)Gal(b1-4)GlcNAc(b1-3)Gal(b1-4)GlcNAc(b1-6)]Man(a1-6)[Gal(b1-4)GlcNAc(b1-3)Gal(b1-4)GlcNAc(b1-3)Gal(b1-4)GlcNAc(b1-3)Gal(b1-4)GlcNAc(b1-2)Man(a1-3)]Man(b1-4)GlcNAc(b1-4)[Fuc(a1-6)]GlcNAc
# Method in brief: as §1
# [17] = target: Gal(b1-4)GlcNAc(b1-3)Gal(b1-4)GlcNAc(b1-3)Gal(b1-4)GlcNAc(b1-3)Gal(b1-4)GlcNAc(b1-3)Gal(b1-4)GlcNAc(b1-2)[Gal(b1-4)GlcNAc(b1-3)Gal(b1-4)GlcNAc(b1-3)Gal(b1-4)GlcNAc(b1-3)Gal(b1-4)GlcNAc(b1-3)Gal(b1-4)GlcNAc(b1-6)]Man(a1-6)[Gal(b1-4)GlcNAc(b1-3)Gal(b1-4)GlcNAc(b1-3)Gal(b1-4)GlcNAc(b1-3)Gal(b1-4)GlcNAc(b1-3)Gal(b1-4)GlcNAc(b1-2)Man(a1-3)]Man(b1-4)GlcNAc(b1-4)[Fuc(a1-6)]GlcNAc
# Method in brief: as §1
# [18] = target: Gal(b1-4)GlcNAc(b1-3)Gal(b1-4)GlcNAc(b1-3)Gal(b1-4)GlcNAc(b1-3)Gal(b1-4)GlcNAc(b1-3)Gal(b1-4)GlcNAc(b1-3)Gal(b1-4)GlcNAc(b1-2)Man(a1-3)[Gal(b1-4)GlcNAc(b1-3)Gal(b1-4)GlcNAc(b1-3)Gal(b1-4)GlcNAc(b1-3)Gal(b1-4)GlcNAc(b1-3)Gal(b1-4)GlcNAc(b1-3)Gal(b1-4)GlcNAc(b1-2)Man(a1-6)]Man(b1-4)GlcNAc(b1-4)GlcNAc
# Method in brief: as §1
# [19] = target: Gal(b1-4)GlcNAc(b1-6)[Gal(b1-3)]GalNAc
# Method in brief: as §1
# [20] = target: GalNAc(a1-3)GalNAc(b1-3)Gal(a1-4)Gal(b1-4)Glc
# Method in brief: as §1
# [21] = target: GalNAc(b1-4)GlcNAc(b1-2)Man(a1-3)[GalNAc(b1-4)GlcNAc(b1-2)Man(a1-6)]Man(b1-4)GlcNAc(b1-4)GlcNAc
# Method in brief: as §1
# [22] = target: GlcNAc(b1-2)[GlcNAc(b1-4)]Man(a1-3)[GlcNAc(b1-2)Man(a1-6)]Man(b1-4)GlcNAc(b1-4)GlcNAc
# Method in brief: as §1
# [23] = target: GlcNAc(b1-3)Gal(b1-4)Glc
# Method in brief: as §1
# [24] = target: GlcNAc(b1-3)Gal(b1-4)GlcNAc(b1-3)Gal(b1-4)GlcNAc(b1-2)[GlcNAc(b1-3)Gal(b1-4)GlcNAc(b1-3)Gal(b1-4)GlcNAc(b1-6)]Man(a1-6)[GlcNAc(b1-3)Gal(b1-4)GlcNAc(b1-3)Gal(b1-4)GlcNAc(b1-2)Man(a1-3)]Man(b1-4)GlcNAc(b1-4)[Fuc(a1-6)]GlcNAc
# Method in brief: as §1
# [25] = target: GlcNAc(b1-3)Gal(b1-4)GlcNAc(b1-3)Gal(b1-4)GlcNAc(b1-3)Gal(b1-4)GlcNAc(b1-2)[GlcNAc(b1-3)Gal(b1-4)GlcNAc(b1-3)Gal(b1-4)GlcNAc(b1-3)Gal(b1-4)GlcNAc(b1-6)]Man(a1-6)[GlcNAc(b1-3)Gal(b1-4)GlcNAc(b1-3)Gal(b1-4)GlcNAc(b1-3)Gal(b1-4)GlcNAc(b1-2)Man(a1-3)]Man(b1-4)GlcNAc(b1-4)[Fuc(a1-6)]GlcNAc
# Method in brief: as §1
# [26] = target: GlcNAc(b1-3)Gal(b1-4)GlcNAc(b1-3)Gal(b1-4)GlcNAc(b1-3)Gal(b1-4)GlcNAc(b1-3)Gal(b1-4)GlcNAc(b1-2)[GlcNAc(b1-3)Gal(b1-4)GlcNAc(b1-3)Gal(b1-4)GlcNAc(b1-3)Gal(b1-4)GlcNAc(b1-3)Gal(b1-4)GlcNAc(b1-6)]Man(a1-6)[GlcNAc(b1-3)Gal(b1-4)GlcNAc(b1-3)Gal(b1-4)GlcNAc(b1-3)Gal(b1-4)GlcNAc(b1-3)Gal(b1-4)GlcNAc(b1-2)Man(a1-3)]Man(b1-4)GlcNAc(b1-4)[Fuc(a1-6)]GlcNAc
# Method in brief: as §1
# [27] = target: GlcNAc(b1-3)[GlcNAc(b1-6)]Gal(b1-4)GlcNAc
# Method in brief: as §1
# [28] = target: GlcNAc(b1-3)[GlcNAc(b1-6)]GlcNAc(b1-4)GlcNAc
# Method in brief: as §1
# [29] = target: GlcNAc(b1-4)Gal(b1-4)GlcNAc
# Method in brief: as §1
# [30] = target: GlcNAc(b1-4)GlcNAc(b1-4)GlcNAc(b1-4)GlcNAc(b1-4)GlcNAc(b1-4)GlcNAc
# Method in brief: as §1
# [31] = target: Man(a1-3)[Man(a1-6)]Man(b1-4)GlcNAc(b1-4)[Fuc(a1-6)]GlcNAc
# Method in brief: as §1
# [32] = target: Neu5Ac(a2-3)Gal(b1-3)GalNAc(b1-3)Gal(a1-4)Gal(b1-4)Glc
# Method in brief: as §1
# [33] = target: Neu5Ac(a2-3)Gal(b1-3)GlcNAc(b1-2)Man(a1-3)[Neu5Ac(a2-3)Gal(b1-3)GlcNAc(b1-2)Man(a1-6)]Man(b1-4)GlcNAc(b1-4)GlcNAc
# Method in brief: as §1
# [34] = target: Neu5Ac(a2-3)Gal(b1-4)GlcNAc(b1-2)[Neu5Ac(a2-3)Gal(b1-4)GlcNAc(b1-4)]Man(a1-3)[GlcNAc(b1-4)][Neu5Ac(a2-3)Gal(b1-4)GlcNAc(b1-4)Man(a1-6)]Man(b1-4)GlcNAc(b1-4)GlcNAc
# Method in brief: as §1
# [35] = target: Neu5Ac(a2-3)Gal(b1-4)GlcNAc(b1-3)Gal(b1-4)GlcNAc(b1-3)Gal(b1-4)GlcNAc
# Method in brief: as §1
# [36] = target: Neu5Ac(a2-3)Gal(b1-4)GlcNAc(b1-6)[Gal(b1-3)]GalNAc
# Method in brief: as §1
# [37] = target: Neu5Ac(a2-6)Gal(b1-4)GlcNAc(b1-2)Man(a1-6)[Man(a1-3)]Man(b1-4)GlcNAc(b1-4)GlcNAc
# Method in brief: as §1
# [38] = target: Neu5Ac(a2-6)Gal(b1-4)GlcNAc(b1-3)Gal(b1-4)[Fuc(a1-3)]GlcNAc(b1-3)Gal(b1-4)[Fuc(a1-3)]GlcNAc
# Method in brief: as §1
# [39] = target: Neu5Ac(a2-8)Neu5Ac(a2-3)[Gal(b1-3)GalNAc(b1-4)]Gal(b1-4)Glc
# Method in brief: as §1
# [40] = target: Neu5Ac(a2-8)Neu5Ac(a2-3)[GalNAc(b1-4)]Gal(b1-4)Glc
# Method in brief: as §1
# [41] = target: Neu5Ac(a2-8)Neu5Ac(a2-8)Neu5Ac
# Method in brief: as §1
binder,measurement,setting,value
Gal 8 (Homo sapiens) (protein) MLSLNNLQNIIYNPVIPYVGTIPDQLDPGTLIVICGHVPSDADRFQVDLQNGSSVKPRADVAFHFNPRFKRAGCIVCNTLINEKWGREEITYDTPFKREKSFEIVIMVLKDKFQVAVNGKHTLLYGHRIGPEKIDTLGIYGKVNIHSIGFSFSSDLQSTQASSLELTEISRENVPKSGTPQLQTVSPSWDLQGHGSETFCSVLWTRVFLEIAFCRPIGLTVASFQSLPFAARLNTPMGPGRTVVVKGEVNANAKSFNVDLLAGKSKDIALHLNPRLNIKAFVRNSFLQESWGEEERNITSFPFSPGMYFEMIIYCDVREFKVAVNGVHSLEYKHRFKELSSIDTLEINGDIHLLEVRSW,glycan array binding signal (z-score),[1],0.572
same,glycan array binding signal (z-score),[2],0.003
same,glycan array binding signal (z-score),[3],4.4
same,glycan array binding signal (z-score),[4],4.31
same,glycan array binding signal (z-score),[5],5.81
same,glycan array binding signal (z-score),[6],-0.357
same,glycan array binding signal (z-score),[7],-0.35
same,glycan array binding signal (z-score),[8],-0.387
same,glycan array binding signal (z-score),[9],-0.39
same,glycan array binding signal (z-score),[10],-0.355
same,glycan array binding signal (z-score),[11],-0.387
same,glycan array binding signal (z-score),[12],3.06
same,glycan array binding signal (z-score),[13],6.42
same,glycan array binding signal (z-score),[14],6.12
same,glycan array binding signal (z-score),[15],3.61
same,glycan array binding signal (z-score),[16],5.79
same,glycan array binding signal (z-score),[17],5.3
same,glycan array binding signal (z-score),[18],5.33
same,glycan array binding signal (z-score),[19],-0.305
same,glycan array binding signal (z-score),[20],0.169
same,glycan array binding signal (z-score),[21],-0.353
same,glycan array binding signal (z-score),[22],-0.354
same,glycan array binding signal (z-score),[23],-0.338
same,glycan array binding signal (z-score),[24],5.71
same,glycan array binding signal (z-score),[25],4.87
same,glycan array binding signal (z-score),[26],6.06
same,glycan array binding signal (z-score),[27],-0.41
same,glycan array binding signal (z-score),[28],-0.727
same,glycan array binding signal (z-score),[29],-0.2
same,glycan array binding signal (z-score),[30],-0.392
same,glycan array binding signal (z-score),[31],-0.357
same,glycan array binding signal (z-score),[32],0.798
same,glycan array binding signal (z-score),[33],-0.328
same,glycan array binding signal (z-score),[34],-0.314
same,glycan array binding signal (z-score),[35],2.12
same,glycan array binding signal (z-score),[36],-0.143
same,glycan array binding signal (z-score),[37],-0.357
same,glycan array binding signal (z-score),[38],-0.378
same,glycan array binding signal (z-score),[39],-0.355
same,glycan array binding signal (z-score),[40],-0.398
same,glycan array binding signal (z-score),[41],-0.396

# Source: the supplement of paper PMC8728848
